Measurements taken from PubChem BioAssay (Tox21).
Records with an inconclusive call do not appear. Entries that show only a call come without a potency. The source made the active and inactive calls. Calls come from the whole dose curve; as a rule, active = well fitted cell-killing curve with a large enough effect in the repeat runs; inconclusive = weak or mixed curves, or effect the other way; inactive = flat fitted curve, though single readings scatter.

Columns and labels:
[1] = cAMP Responsive Elements (CRE) small molecule antagonists, cell-based qHTS assay: qHTS cell viability counter screen (AID 2060913); note: nearly all actives have a fitted effect of over 40% in size
How it was run: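 Steps: cells plated and held 18 hrs at 37 C/5% CO2; compounds and NKH477 (0.25 uM final) added; 3 hrs incubation; reporter substrate read; CellTiter-Glo added to measure cytotoxicity by luminescence.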

[2] = cAMP Responsive Elements (CRE) small molecule agonists, cell-based qHTS assay: qHTS cell viability counter screen (AID 2060914);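 note: viability read after 3 h of compound exposure; nearly all actives have a fitted effect of over 50% in size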
How it was run: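 CRE-bla HEK 293T cells, plated 18 h at 37 °C, were exposed to compounds for 3 h at 37 °C/5% CO2. Viability was then measured in the same wells by CellTiter-Glo luminescence after 30 min at room temperature.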

Row | SMILES | Potency [1] | Potency [2]
1 | O=C(OCC(COC(=O)c1ccccc1)(COC(=O)c1ccccc1)COC(=O)c1ccccc1)c1ccccc1 | inactive | inactive
2 | CC(C)(C)c1nnc(NS(=O)(=O)c2ccc(N)cc2)s1 | inactive | inactive
3 | CCN1CN(CC)CN(CC)C1 | inactive | inactive
4 | Nc1c(CC(=O)O)cccc1C(=O)c1ccc(Br)cc1 | inactive | inactive
5 | CCC(C)SSC(C)CC (centres undefined) | inactive | inactive
6 | CCc1ccc(C)cc1 | inactive | inactive
7 | CCCCCCCCO[C@@H]1O[C@H](CO)[C@@H](O)[C@H](O)[C@H]1O | inactive | inactive
